Experimental data published in PubChem BioAssay (NCATS).
Records with an inconclusive call do not appear. Unmarked numbers belong to inactive results. Activity calls are given as the source filed them. The call rests on the fitted dose curve; in most records, active means well fitted curve in the direction sought with a large enough effect; inconclusive means small, poorly fitted or top-dose-only effect, or another doubt; inactive means no such curve, though single readings can be large; an effect the other way counts as inactive or inconclusive.

Key:
[1] = test system: Zika virus NS2B-NS3 protease (unlinked complex); assay: Confirmatory screen GU AMC qHTS for Zika virus inhibitors (AID 1347153); further: nearly all actives have a fitted effect of over 70% in size;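 on Potency: enzyme at 25 nM with substrate at 10 µM below its Km of 18.3 µM; potency means the concentration at half of the fitted maximal effect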
Procedure, shortened: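 Compounds were preincubated 15 min at room temperature with 25 nM noncovalent NS2B-NS3 protease at pH 8.0; AMC substrate added at 10 microM and 15-min fluorescence gain (340/450 nm) converted to percent inhibition, fitted 4-parameter.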

[2] = Confirmatory screen GU Rhodamine qHTS for Zika virus inhibitors qHTS (AID 1347157); further: nearly all actives have a fitted effect of over 70% in size; further: potency means the concentration at half of the fitted maximal effect
Procedure, shortened: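 A qHTS format was used, with compound concentrations ranging up to 114 microM. Each compound was preincubated with 25 nM NS2B-NS3 protease, and the substrate was then added at 1.5 microM. Curves were fitted with a 4-parameter Hill model.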

[3] = test system: Zika virus NS2B-NS3 protease (unlinked complex); assay: Primary screen GU Rhodamine qHTS for Zika virus inhibitors: Unlinked NS2B-NS3 protease assay (AID 1347159); further: nearly all actives have a fitted effect of over 60% in size; further: potency means the concentration at half of the fitted maximal effect
Procedure, shortened: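 Percent inhibition came from the 15-min rise in Rhodamine110 fluorescence (1.5 microM substrate, ~15% conversion), normalized to no-inhibitor and no-enzyme wells and Hill-fitted. Unlinked protease, 25 nM, pH 8.0 Tris buffer; compounds up to 114 microM, 15-min preincubation.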

[4] = Confirmatory screen NINDS Rhodamine qHTS for Zika virus inhibitors (AID 1347161); further: nearly all actives have a fitted effect of over 60% in size; further: potency means the concentration at half of the fitted maximal effect
Procedure, shortened: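 qHTS dose-response: 25 nM linked protease, pH 8.0 Tris/Tween buffer, cpd titration, 15 min RT preinc, 1.5 microM Rhod110 peptide, 15 min reaction (~15% conversion), Ex480/Em540; 4-parameter Hill fit.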

[5] = test system: Zika virus NS2B-NS3 protease (linked); assay: 384 well plate NINDS AMC confirmatory qHTS for Zika virus inhibitors (AID 1347163); further: nearly all actives have a fitted effect of over 50% in size; further: potency means the concentration at half of the fitted maximal effect
Procedure, shortened: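 Fluorescence at 355/460 nm was read after 25 minutes of cleavage of 30 microM Ac-VKTGKR-AMC at room temperature, in the dark. Before substrate addition, compounds (up to 1 mM final) sat ~15 minutes with 5, 30 or 60 nM linked protease. Signals were normalized to no-enzyme and no-inhibitor wells.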

[6] = test system: Zika virus NS2B-NS3 protease (linked construct); assay: 384 well plate NINDS Rhodamine confirmatory qHTS for Zika virus inhibitors (AID 1347164);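 further: fluorescence from protease cleavage of Ac-LKRR-rhodamine 110 substrate; nearly all actives have a fitted effect of over 65% in size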; further: potency means the concentration at half of the fitted maximal effect
Procedure, shortened: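 Enzyme (final 5/30/60 nM) + cpd (DMSO), ~15 min; add Ac-LKRR-Rd 10 microM final; 25 min RT, dark; FI ex 485/em 538; normalized to no-enzyme, no-inhibitor ctrls; aprotinin intraplate ctrl.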

[7] = HepG2 cells viability qHTS for Zika virus inhibitors (AID 1347168)
Procedure, shortened: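 Luminescent ATP readout (CellTiter Glo) after 30 min at 37 degrees C gives viability; cells in DMEM + 4% FBS were treated 24 to 48 hours with compound, following overnight attachment.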

[8] = ZIKV-mCherry secondary qHTS for Zika virus inhibitors (AID 1347158); further: potency means the concentration at half of the fitted maximal effect
Procedure, shortened: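 Compounds were tested in Vero monkey kidney cells infected with recombinant mCherry-expressing Zika virus at MOI 1 for 48-72 h at 37 °C. Fixed cells were nuclear-stained and imaged, and infection rate was taken as the fraction of mCherry-positive cells.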

[9] = test system: Zika virus NS2B-NS3 protease (linked construct); assay: Primary screen NINDS Rhodamine qHTS for Zika virus inhibitors (AID 1347160); further: nearly all actives have a fitted effect of over 55% in size; further: potency means the concentration at half of the fitted maximal effect
Procedure, shortened: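 Rhodamine110-peptide cleavage (1.5 µM substrate) by 25 nM linked NS2B-NS3 enzyme at pH 8.0 (Tris, Tween 20), after 15 min RT preincubation with compounds; 15-min fluorescence change normalized to controls and Hill-fitted.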

[10] = test system: Zika virus NS2B-NS3 protease; assay: Primary screen GU AMC qHTS for Zika virus inhibitors (AID 1347154); further: nearly all actives have a fitted effect of over 70% in size
Procedure, shortened: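 Fluorogenic AMC-substrate cleavage by noncovalent NS2B-NS3 protease complex (25 nM, pH 8.0 Tris buffer with Tween 20) followed for 15 minutes at room temperature (~20% conversion). Percent inhibition from ex340/em450 signal change, fitted by 4-parameter Hill equation.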

SMILES: COc1ccc(C(=O)n2c(C)c(Cc3cccc(O[C@@H](C)C(=O)O)c3)c3cc(OC(F)(F)F)ccc32)cc1
- Potency [1]: 22.1 µM (active)
- Potency [2]: 2.78 µM (active)
- Potency [3]: 3.16 µM (active)
- Potency [4]: 1.11 µM (active)
- Potency [5]: 12.6 µM (active)
- Potency [6]: inactive
- outcome [7]: inactive

SMILES: O=C(Nc1ccc(S(=O)(=O)Nc2nccs2)cc1)C(c1ccccc1)c1ccccc1
- Potency [2]: 6.98 µM (active)
- Potency [8]: inactive
- Potency [3]: 6.31 µM (active)
- Potency [9]: 7.08 µM (active)
- Potency [4]: 4.41 µM (active)
- Potency [5]: inactive
- Potency [6]: 50.1 µM (active)
- outcome [7]: inactive

SMILES: C/C1=C\CCC(C)CCO[C@@H]2O[C@H](CO[C@@H]3OC[C@H](O)[C@H](O)[C@H]3OC1=O)[C@@H](O)[C@H](O)[C@H]2O (some centres undefined)
- Potency [3]: 31.6 µM (active)

SMILES: N#CC(c1ccnc(OCc2ccc(CN3CCOCC3)cc2)n1)c1nc2ccccc2s1 (centres undefined)
- Potency [1]: inactive
- Potency [2]: 31.2 µM (active)
- Potency [3]: 3.98 µM (active)
- Potency [9]: 7.94 µM (active)
- Potency [4]: 31.2 µM (active)
- Potency [6]: 5.01 µM (active)
- outcome [7]: inactive

SMILES: CC(=O)O[C@H]1C(=O)[C@@]2(C)[C@H]([C@H](OC(=O)c3ccccc3)[C@]3(O)C[C@H](OC(=O)[C@H](O)[C@@H](NC(=O)c4ccccc4)c4ccccc4)C(C)=C1C3(C)C)[C@]1(OC(C)=O)CO[C@@H]1C[C@@H]2O
- Potency [10]: inactive
- Potency [3]: inactive
- Potency [9]: inactive

SMILES: COc1cc(O)c([C@@H](CC(=O)N2CC(C)CC(C)C2)c2ccc3c(c2)OCO3)c(OC)c1 (some centres undefined)
- Potency [3]: inactive

SMILES: CC1(C)CCC(C)(C)c2cc(C3(c4ccc(C(=O)O)cc4)OCCO3)ccc21
- Potency [1]: 39.3 µM (active)
- Potency [2]: 12.4 µM (active)
- Potency [9]: 5.62 µM (active)
- Potency [4]: 7.84 µM (active)
- Potency [5]: inactive
- outcome [7]: inactive

SMILES: Nc1ccccc1N
- Potency [10]: inactive

SMILES: OC/C=C/C=C/[C@H]1Cc2cc(O)cc(O)c2O1
- Potency [2]: 22.1 µM (active)
- Potency [3]: 39.8 µM (active)
- Potency [9]: inactive
- Potency [4]: 27.8 µM (active)

SMILES: O=C(O)/C=C/c1ccc(-c2ccc(O)c(C34CC5CC(CC(C5)C3)C4)c2)cc1
- Potency [1]: 44.1 µM (active)
- Potency [2]: 1.11 µM (active)
- Potency [3]: 2.24 µM (active)
- Potency [9]: 2.24 µM (active)
- Potency [4]: 1.24 µM (active)
- Potency [5]: inactive
- Potency [6]: 3.55 µM (active)
- outcome [7]: inactive

SMILES: O=C(O)Cc1ccc2oc(-c3ccc(NC(=O)/C=C/c4ccc(Br)cc4)c(F)c3)nc2c1
- Potency [1]: 13.9 µM (active)
- Potency [2]: 3.12 µM (active)
- Potency [8]: inactive
- Potency [3]: 3.16 µM (active)
- Potency [4]: 2.21 µM (active)
- Potency [5]: inactive
- Potency [6]: inactive
- outcome [7]: inactive

SMILES: Cc1cc(C(=O)N2CCCCc3ccccc32)ccc1CNC(=O)N1CCC[C@H]1C(=O)N(C)C
- Potency [3]: inactive

SMILES: C=C1[C@H](OC(C)=O)[C@H]2[C@@H](OC(C)=O)[C@](C)(OC(C)=O)C[C@]2(OC(C)=O)C(=O)[C@H](C)/C=C/C(C)(C)C(=O)[C@H](OC(=O)C(C)CC)[C@H]1OC(C)=O (some centres undefined)
- Potency [3]: inactive

SMILES: CCc1c(-c2ccccc2)c(-c2ccccc2)nn1-c1ccccc1-c1cccc(OCC(=O)O)c1
- Potency [1]: 27.8 µM (active)
- Potency [2]: 3.12 µM (active)
- Potency [3]: 6.31 µM (active)
- Potency [9]: 3.55 µM (active)
- Potency [4]: 3.12 µM (active)
- Potency [5]: 3.98 µM (active)
- Potency [6]: 2.51 µM (active)
- outcome [7]: inactive

SMILES: CC(C)(C)Nc1nc2cc(Cl)c(Cl)cc2nc1S(C)(=O)=O
- Potency [2]: inactive
- Potency [3]: 89.1 µM (active)
- Potency [9]: inactive
- Potency [4]: inactive

SMILES: COc1ccc(Cl)c(Nc2nc3ccccc3nc2NS(=O)(=O)c2cccc(NC(=O)C(C)(C)N)c2)c1
- Potency [2]: 5.55 µM (active)
- Potency [8]: 15.8 µM (active)
- Potency [3]: 7.94 µM (active)
- Potency [4]: 5.55 µM (active)
- Potency [5]: 2.51 µM (active)
- Potency [6]: 3.98 µM (active)
- outcome [7]: inactive

SMILES: CC1(C)CC[C@]2(C(=O)O)CC[C@]3(C)C(=CCC4[C@@]5(C)C[C@@H](O)[C@H](O)C(C)(C)C5CC[C@]43C)C2C1 (some centres undefined)
- Potency [2]: 8.57 µM (active)
- Potency [3]: 14.1 µM (active)
- Potency [4]: 6.07 µM (active)
- Potency [5]: 56.2 µM (active)
- Potency [6]: 6.31 µM (active)
- outcome [7]: inactive

SMILES: CC(C)[N+]1(C)C2CCC1CC(OC(=O)C(CO)c1ccccc1)C2 (centres undefined)
- Potency [10]: inactive
- Potency [3]: inactive
- Potency [9]: inactive
